In the library only some 19% were active in any assay of this set; here they are far more common.
Chronic BCR inh: chronic active BCR signaling inhibition | ABC-DLBCL IkBa-CBG/CBR reporter, luminescence ratio, 4 h | Potency, µM (doses to about 46.1 µM), actives largely listed as inhibitors | 0.05% of 340,000 active | AID 493014; active = well fitted inhibition curve with a large enough effect in the signal ratio, with a control signal flat, not every such curve was filed as active; inconclusive = small, poorly fitted or top-dose-only effect, or effect the other way, or a change in a side signal; the % refers to the signal ratio
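Concentration-response series (up to 46 uM) were applied to TMD8 dual-reporter cells for 4 h at 37C with doxycycline. Green/red ratio, after filter-overlap correction, defined %Activity; red signal alone was normalised to basal cells and zero luminescence.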
SW480 rerep: DNA re-replication induction in SW480 cells; Potency, µM (highest dose often 46.1 µM), actives largely listed as activators; 1.8% of 340,000 active; SW480 DNA re-replication, Hoechst DNA content imaging, 48 h; also: nearly all actives have a fitted effect of over 55% in size
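Image-based read-out: total Hoechst fluorescence of nuclei (405 nm excitation, 500-530 nm emission), with hits raising the fraction of high-intensity nuclei. SW480 colon cells incubated 48 hr with compounds at 37 C.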
DT40 TDP1 CPT: DT40-hTDP1 cell growth loss with CPT; 12% of 420,000 active; Potency, µM (highest dose often 46.2 µM), usual class: inhibitors; chicken DT40 Tdp1-/-;hTDP1 cells + 20 nM CPT, ATP luminescence, 48 h; AID 686979; also: nearly all actives have a fitted effect of over 55% in size
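Chicken DT40 Tdp1-/- cells stably complemented with human TDP1 were seeded at 400 cells/well in medium containing 20 nM camptothecin, exposed to pin-transferred compounds, and grown at 37 °C for at least 48 hr. Viability was read as ATP luminescence.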
TDP1 cell noCPT: qHTS for Inhibitors of human tyrosyl-DNA phosphodiesterase 1 (TDP1): qHTS in cells in absence of CPT | DT40 Tdp1-/- hTDP1 cells, no CPT, ATP luminescence, 48 h | Potency, µM (top dose mostly 46.2 µM), most hits filed as inhibitors | 15% of 420,000 active; also: nearly all actives have a fitted effect of over 55% in size
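A cellular qHTS used chicken DT40 cells lacking endogenous Tdp1 but carrying stably transfected human TDP1. Compounds were applied without camptothecin, and cell growth kinetics were judged by ATP-dependent luminescence after ≥48 hr.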
IL1B secr inh: inflammasome signaling inhibition, IL-1 beta readout. THP-1 LPS/ATP IL-1B secretion, AlphaLISA, 16 h; active compounds read low. activity change, % at 57.5 µM. 4.7% of 360,000 active. AID 743279; in the data active = activity change below about -50%; inconclusive = mostly about -30% to -49%
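THP-1 cells pretreated 1 hr with compounds (up to 57.5 uM final), then stimulated with LPS (250 ng/mL final) plus ATP (1.25 mM final); secreted IL-1B measured by AlphaLISA after 16 hr, decreased signal indicating inhibition.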
MCF10A rerep: induces DNA re-replication in MCF 10a normal breast cells | MCF 10A DNA re-replication, Hoechst nuclear intensity, 48 h | 2.9% of 350,000 active | Potency, µM (highest dose often 46.1 µM), actives largely listed as activators; also: nearly all actives have a fitted effect of over 50% in size
Hits are given with their value; – = inactive; ? = inconclusive; · = no result shown; [ ] = dose if it differs, or a comment. Unless noted, calls follow the shape of the dose curve; as a rule, active = well fitted curve in the direction sought with a large enough effect; inconclusive = small, poorly fitted or top-dose-only effect, or another doubt; inactive = no such curve, though single readings can be large; an effect the other way counts as inactive or inconclusive.

SMILES	Chronic BCR inh	SW480 rerep	DT40 TDP1 CPT	TDP1 cell noCPT	IL1B secr inh	MCF10A rerep
CC1CCC2(CC1)NC(=O)N(Cc1cccc(C(F)(F)F)c1)C2=O (centres undefined)	–	?	18.4µM	?	–	?
CC(C)(C(=O)N1CCC1(C)C(=O)NS(=O)(=O)c1cccc(Cl)c1)c1ccccc1 (centres undefined)	·	·	–	–	–	·
Cc1cc(N2CCN(C)CC2)nc2ccc(NC(=S)NCc3cccs3)cc12	–	?	?	?	-77	9.2µM
COC(=O)Cc1c(C)c2ccc(OC3CCCCC3=O)c(C)c2oc1=O (centres undefined)	–	–	?	18µM	–	–
Cc1c(N2CCCC2)cc2c(c1NC(=O)c1ccccc1Cl)C(C)(C)CC2(C)C	?	–	?	15µM	–	–
CCS(=O)(=O)N1Cc2ccccc2CC1C(=O)Nc1nnc(SCc2c(Cl)cccc2Cl)s1 (centres undefined)	–	–	?	?	–	–
CCOc1ccc(N2CC(C(=O)Nc3ccncc3)CC2=O)cc1 (centres undefined)	–	–	–	–	–	–
Cc1ccc(C(=O)O)cc1NC(=O)CSc1ncnc2sc3c(c12)CCC3	–	–	?	–	–	–
COc1cc(OC)c(OC)cc1/C=C/c1ccc2ccccc2n1	·	·	11µM	14µM	·	·
CSc1ccc(CCNC(=O)Cn2nc(C)n3c(cc4sccc43)c2=O)cc1	·	·	–	–	·	·
COc1ccc(CNc2ccc3c(c2)ncn3C)cc1OC	–	10µM	?	?	–	–
COc1ccc(OC)c(NC(=O)N2CCC(CN3CCCCC3)CC2)c1	·	·	–	–	·	·
CC(C)Oc1cccc(C(=O)C2CCCN(C(=O)c3cc(C(F)(F)F)[nH]n3)C2)c1 (centres undefined)	–	–	?	?	-54.4	–
O=C(OCc1ccccc1)c1c(-c2ccccc2)oc2c1C(OCCO)CCC2 (centres undefined)	·	·	?	16µM	–	·
CC(=O)/C(N)=N/Nc1cccc(Cl)c1	?	?	–	?	–	?
CS(=O)(=O)CCCCN=C=S	·	·	?	18µM	·	·
CCOC(=O)c1sc(NC(=O)Cn2nnc3sc4c(c3c2=O)CCC(C(C)(C)C)C4)nc1C (centres undefined)	–	–	–	–	–	?
CCOc1cc(C2c3c(n[nH]c3C)C(=O)N2c2ccc(Br)cc2)ccc1O (centres undefined)	?	–[9.22 µM]	–	–	?	–
Nc1n[nH]c(N)c1N=Nc1ccccc1F	–	–	–	–	–	–
COc1ccc(C)cc1NC(=O)CSc1nnc(-c2cc(C)[nH]n2)n1N	–	–	–	–	–	–
Cc1ccc(NC(=O)N(Cc2c[nH]c3ccccc23)C2CCCCCC2)cc1C	·	·	7.3µM	8.2µM	·	·
O=C(Nc1ccc(C(=O)O)cc1)/C(=C\c1ccc([N+](=O)[O-])cc1)NC(=O)c1ccco1	·	·	–	–	–	·
CCOC(=O)CNC(=O)N1CCc2ccc(NC(=O)c3ccccc3Cl)cc2C1	?	–	18µM	8.2µM	–	7.3µM
O=C(COC(=O)c1ccccc1Nc1ccc(SC(F)F)cc1)NCc1ccco1	–	–	–	?	–	?
Cc1c(Cc2ccccc2)c(=O)oc2cc(OCC(=O)N3CCC(C(N)=O)CC3)ccc12	–	–	?	?	–	–
SMILES	Chronic BCR inh	SW480 rerep	DT40 TDP1 CPT	TDP1 cell noCPT	IL1B secr inh	MCF10A rerep
O=C1N[C@@H](c2ccccc2)COC(=O)[C@@H](Cc2ccc(F)cc2)CC/C=C/C[C@H]1CC(=O)N(CCO)Cc1ccccc1	–	?	12µM	9.2µM	?	?
CCN(C(=O)COC(=O)c1c2c(nc3ccccc13)/C(=C/c1ccccc1)CC(C)C2)C1CCS(=O)(=O)C1 (centres undefined)	–	7.3µM	?	13µM	–	?
CN=CC1=C(O)c2ccccc2C1=O	–	–	–	–	–	13µM
CCOc1ccc(Sc2cc(C(=O)NCCCOC)c3ccccc3n2)cc1	–	·	21µM	16µM	·	·
CCn1c(-c2ccccc2F)nc2cc(C(=O)NCC3CCOCC3)cc(NC(C)=O)c21	·	·	–[9.04 µM]	–	·	·
Cc1cc(NC(=O)c2ccc(OCC3CCCO3)cc2)ccc1Br (centres undefined)	·	·	20.6µM	14.6µM	–	·
COc1ccccc1Nc1cc(C(=O)NCc2cccnc2)c2ccccc2n1	?	–	–	?	–	–
Cc1ccc(C)c(CN2C(=O)c3ccccc3S(=O)c3ccc(C(=O)N4CCCCC4)cc32)c1 (centres undefined)	·	·	16µM	16µM	·	·
Cc1nc(N)c(C#N)c(-c2ccccc2)c1C	?	–	–	?	–	–
N#CCSc1nccc(/C=C/c2ccccc2)n1	?	–	–	–	-92	–
CC1=C(C(=O)O)N2C(=O)C(NC(=O)c3ccc(F)cc3)C2SC1 (centres undefined)	?	–	–	–	–	–
CC(=O)c1c(Cl)nc2ccc(Br)cc2c1-c1ccccc1	–	–	–	?	–	–
Nc1c(C(=O)Nc2ccccc2F)sc2nc3c(cc12)CCCCCC3	·	·	2.59µM	3.66µM	·	·
COc1cc([C@@H]2CC=C(C(=O)O)CN2S(=O)(=O)c2ccc(C)cc2)cc(OC)c1OC	–	–	–	–	–	–
CC1(C(=O)O)CCN1C(=O)c1cccc(C(F)(F)F)c1 (centres undefined)	·	·	–	–	–	·
CCC(C)[C@H]1CN=C(N)N1CCc1cccc2ccccc12 (some centres undefined)	·	–	1.84µM	2.06µM	?	–
CCCCC(=O)NC(c1ccc(Cl)cc1)c1ccc2cccnc2c1O (centres undefined)	·	1µM	1.3µM	1.2µM	–	12µM
CCCNCC1COc2ccccc2O1 (centres undefined)	–	–	–	–	–	–
Cc1nc(N2CCC(C)CC2)c2c(C)c(C(=O)Nc3ccc(C(F)(F)F)cc3)sc2n1	–	–	?	?	-84	?
CN1CC(=O)Nc2ccc(Br)cc2C1=O	–	–	–	–	–	–
Oc1ccccc1CC=NC1CCCCC1	·	–	–	–	–	–
Cc1ccc(-c2nc3c4ccccc4n(CC(=O)N4CCN(c5ccccc5F)CC4)c(=O)n3n2)cc1	–	·	–	–	·	·

Source: PubChem BioAssay (National Center for Advancing Translational Sciences (NCATS))
